These results are taken from the supplement of paper PMC5641865, “A screen for kinase inhibitors identifies antimicrobial imidazopyridine aminofurazans as specific inhibitors of the Listeria monocytogenes PASTA kinase PrkA” (The Journal of Biological Chemistry, 2017).

Counter-ions that a name gives are not always drawn. ± gives the standard deviation of the averaged measurements.
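Note: End-point A600 read in BHI broth at 37 °C with 2% DMSO, inhibition computed as (1 − OD with compound plus ceftriaxone ÷ OD with ceftriaxone only) × 100.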

The assay concerns Listeria monocytogenes 10403S. As to the kind of experiment: growth inhibition relative to ceftriaxone-alone control; higher = stronger potentiation of ceftriaxone growth inhibition. To be noted: 10 µM; ceftriaxone 1 ug/ml; 12 h.
For the molecule `CN(c1ccc(NC(=O)Nc2c(Cl)cccc2Cl)cc1)c1ccnc(Nc2cccc(CS(C)(=O)=O)c2)n1`, the growth inhibition is -2.91 ± 0.88%.

Take `CS(=O)(=O)Nc1ccc(N/C=C2\C(=O)Nc3ccccc32)cc1`: the growth inhibition was -14.6 ± 19%.

Turning to `CCNC(=O)O[C@H]1CN[C@H](C#Cc2cc3ncnc(Nc4ccc(OCc5cccc(F)c5)c(Cl)c4)c3s2)C1`, the growth inhibition was 27.1 ± 33%.

`Cc1ccc(NC(=O)c2ccc(CN3CCN(C)CC3)cc2)cc1Nc1nccc(-c2cccnc2)n1` [Imatinib Mesylate]: the growth inhibition was determined as 29.9 ± 17%.

Take `NC(=O)c1cc(-c2ccncc2)cc(-c2ccccc2)c1N`: the growth inhibition stood at 2.14 ± 8.1%.

For the molecule `CC(C)c1ccc2c(c1)NC(=O)/C2=N/Nc1ccc(S(N)(=O)=O)cc1`, the growth inhibition is -0.275 ± 0.88%.

As for `COc1ccc2[nH]c3c4[nH]c5ccc(OC)cc5c4c4c(c3c2c1)C(=O)NC4=O`, the growth inhibition is -8.86 ± 4.5%.

As to `CCn1c(-c2nonc2N)nc2ccc(F)cc21`, the growth inhibition was -0.804 ± 2.6%.

On to `CC(C)=Cc1cccc2c1/C(=N/Nc1ccc(S(N)(=O)=O)cc1)C(=O)N2`, for which the growth inhibition was -2.72 ± 0.38%.

Consider `COc1ccc2ncn(-c3cc(O[C@H](C)c4ccccc4C(F)(F)F)c(C(N)=O)s3)c2c1`, for which the growth inhibition is 0.811 ± 11%.

Turning to `Nc1nccc(-c2c(-c3ccc(F)cc3)nn3cc(C(F)(F)F)ccc23)n1`, the growth inhibition was -7.97 ± 19%.

In the case of `COC(=O)c1ccc2c(c1)C(=Cc1cc(Br)c(O)c(Br)c1)C(=O)N2`, the growth inhibition was found to be 12.4 ± 1.5%.

As to `CNC(=O)c1ccccc1Sc1ccc2c(/C=C/c3ccccn3)n[nH]c2c1` [Axitinib], the growth inhibition is -11.8 ± 14%.

`NC(=O)c1cc(-c2ccc(F)cc2)cc(-c2ccncc2)c1N`: the growth inhibition is -1.35 ± 1.1%.

For the molecule `Cc1ccc2c(-c3ccnc(Nc4ccc5c(c4)OCCO5)n3)c(-c3ccc(C(F)(F)F)cc3)nn2n1`, the growth inhibition is -1.85 ± 0.84%.

Consider `CNC(=O)c1ccccc1Nc1nc(Nc2ccc(N3CCOCC3)cc2OC)ncc1Cl`, for which the growth inhibition was -3.4 ± 13%.

Turning to `CCCN1CCC(Oc2cc(Nc3nc(Nc4cccc(F)c4C(N)=O)c4cc[nH]c4n3)c(OC)cc2Cl)CC1`, the growth inhibition was -13.1 ± 20%.

With `CCCCOc1c(C(=O)c2c(F)cc(C)cc2F)c[nH]c2nncc1-2`, the growth inhibition was -6.78 ± 8.6%.

Regarding `COc1cc2ncnc(Nc3cccc(Br)c3)c2cc1OC`, the growth inhibition was 36.1 ± 16%.

On to `Cn1cnc(N)c2ncnc1-2` [3-Methyladenine], for which the growth inhibition stood at 4.53 ± 5.3%.

In the case of `COc1cc2ncn(-c3cc(OCc4ccccc4C(F)(F)F)c(C(=O)N(C)C)s3)c2cc1OC`, the growth inhibition was -5.41 ± 4.1%.

As for `CC1(C)CC(n2cnc(-c3ccc(F)cc3)c2-c2ccnc(N)n2)CC(C)(C)N1`, the growth inhibition is -11.4 ± 8.9%.

With `N#Cc1c(NC(=O)CN2CCOCC2)sc2c1CCCC2`, the growth inhibition turned out to be 9.96 ± 12%.
